In PMC11006913 one finds binding signal data, which are given here for 22 sequences.

Numbering of substitutions follows the chain as printed.

Test in all cases: PBM; 200 nM protein, PBS
What all share (conditions): dsDNA, one strand shown

The target in assay [1] is PRRX1 (Homo sapiens, UniProt P54821 80-166, F113S).
Assay [2] addresses PRRX1 (Homo sapiens, UniProt P54821 80-166).
Assay [3] addresses HESX1 (Homo sapiens, UniProt Q9UBX0 95-180, R109Q).
For assay [4], the target named is HESX1 (Homo sapiens, UniProt Q9UBX0 95-180, P111T).
Chain of HESX1 (Homo sapiens, UniProt Q9UBX0 95-180, P111T) (Q9UBX0 95-180 P111T): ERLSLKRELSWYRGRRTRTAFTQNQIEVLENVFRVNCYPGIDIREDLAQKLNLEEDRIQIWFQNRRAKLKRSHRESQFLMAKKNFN
Assay [5] addresses ALX4 (Homo sapiens, UniProt Q9H161 200-286).
Assay [6] deals with ALX4 (Homo sapiens, UniProt Q9H161 200-286, Q225E).
Chain of ALX4 (Homo sapiens, UniProt Q9H161 200-286, Q225E) (Q9H161 200-286 Q225E): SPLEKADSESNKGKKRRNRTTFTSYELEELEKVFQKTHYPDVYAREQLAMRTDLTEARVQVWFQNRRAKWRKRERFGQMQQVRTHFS
The target of assay [7] is T1, PAX4 (Homo sapiens, UniProt O43316 9-242, R200K).
T1 sequence: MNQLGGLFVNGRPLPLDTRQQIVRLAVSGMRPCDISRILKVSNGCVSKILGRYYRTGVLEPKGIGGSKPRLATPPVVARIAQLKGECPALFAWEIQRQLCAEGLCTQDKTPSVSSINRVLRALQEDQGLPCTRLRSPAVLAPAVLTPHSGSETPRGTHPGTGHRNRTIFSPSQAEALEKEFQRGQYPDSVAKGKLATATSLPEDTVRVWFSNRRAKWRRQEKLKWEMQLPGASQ

Assay [8] concerns the target T2, PAX4 (Homo sapiens, UniProt O43316 9-242, R200Q).
T2 sequence: T1 sequence with K192Q

Assay [9] concerns the target T3, PAX4 (Homo sapiens, UniProt O43316 9-242, F177V).
T3 sequence: T1 sequence with F169V, K192R

For assay [10], the target named is T4, PAX4 (Homo sapiens, UniProt O43316 9-242, F177Y).
T4 sequence: T1 sequence with F169Y, K192R

The target of assay [11] is ALX3 (Homo sapiens, UniProt O95076 139-225, N203Q).
Chain of ALX3 (Homo sapiens, UniProt O95076 139-225, N203Q) (O95076 139-225 N203Q): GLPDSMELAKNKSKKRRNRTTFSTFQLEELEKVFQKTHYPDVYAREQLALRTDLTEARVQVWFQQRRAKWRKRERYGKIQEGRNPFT
The target of assay [12] is ALX3 (Homo sapiens, UniProt O95076 139-225).
Chain of ALX3 (Homo sapiens, UniProt O95076 139-225) (O95076 139-225): as the sequence (O95076 139-225 N203Q) above, with Q65N counted along it
Assay [13] addresses VAX1 (Homo sapiens, UniProt Q5SQQ9 86-172).
Assay [14] deals with ALX3 (Homo sapiens, UniProt O95076 139-225, L168Q).
Chain of ALX3 (Homo sapiens, UniProt O95076 139-225, L168Q) (O95076 139-225 L168Q): as the sequence (O95076 139-225 N203Q) above, with L30Q, Q65N counted along it
Assay [15] concerns the target ALX3 (Homo sapiens, UniProt O95076 139-225, L168V).
Assay [16] deals with VAX1 (Homo sapiens, UniProt Q5SQQ9 86-172, T142I).
Chain of VAX1 (Homo sapiens, UniProt Q5SQQ9 86-172, T142I) (Q5SQQ9 86-172 T142I): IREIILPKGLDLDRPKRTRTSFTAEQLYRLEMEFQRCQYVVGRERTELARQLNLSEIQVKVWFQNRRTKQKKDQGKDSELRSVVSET
Assay [17] has as its target ALX3 (Homo sapiens, UniProt O95076 139-225, N203S).
The target in assay [18] is CRX (Homo sapiens, UniProt O43186 26-111).
Chain of CRX (Homo sapiens, UniProt O43186 26-111) (O43186 26-111): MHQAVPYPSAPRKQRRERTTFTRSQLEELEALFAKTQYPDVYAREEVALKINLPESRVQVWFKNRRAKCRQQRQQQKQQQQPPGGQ
For assay [19], the target named is CRX (Homo sapiens, UniProt O43186 26-111, E42D).
Chain of CRX (Homo sapiens, UniProt O43186 26-111, E42D) (O43186 26-111 E42D): as the sequence (O43186 26-111) above, with E17D counted along it
Assay [20] deals with CRX (Homo sapiens, UniProt O43186 26-111, R41L).
Chain of CRX (Homo sapiens, UniProt O43186 26-111, R41L) (O43186 26-111 R41L): as the sequence (O43186 26-111) above, with R16L counted along it

Chain of PRRX1 (Homo sapiens, UniProt P54821 80-166) (P54821 80-166): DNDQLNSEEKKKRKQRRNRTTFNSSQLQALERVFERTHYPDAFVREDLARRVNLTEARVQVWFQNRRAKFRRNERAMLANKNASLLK
Chain of PRRX1 (Homo sapiens, UniProt P54821 80-166, F113S) (P54821 80-166 F113S): as the sequence (P54821 80-166) above, with F34S counted along it
Chain of HESX1 (Homo sapiens, UniProt Q9UBX0 95-180, R109Q) (Q9UBX0 95-180 R109Q): as the sequence (Q9UBX0 95-180 P111T) above, with R15Q, T17P counted along it
Chain of VAX1 (Homo sapiens, UniProt Q5SQQ9 86-172) (Q5SQQ9 86-172): as the sequence (Q5SQQ9 86-172 T142I) above, with I57T counted along it
Chain of ALX4 (Homo sapiens, UniProt Q9H161 200-286) (Q9H161 200-286): as the sequence (Q9H161 200-286 Q225E) above, with E26Q counted along it
Chain of ALX3 (Homo sapiens, UniProt O95076 139-225, L168V) (O95076 139-225 L168V): as the sequence (O95076 139-225 N203Q) above, with L30V, Q65N counted along it
Chain of ALX3 (Homo sapiens, UniProt O95076 139-225, N203S) (O95076 139-225 N203S): as the sequence (O95076 139-225 N203Q) above, with Q65S counted along it

CACGCGTG: the binding signal with PRRX1 [1] was 9.36 upbm affinity estimate (log intensity, higher = more binding, comparable within an allelic series); with PRRX1 [2] it was 9.41 upbm affinity estimate (log intensity, higher = more binding, comparable within an allelic series).
For the sequence CCGCGTCG, the binding signal with HESX1 [3] is 6.5 upbm affinity estimate (log intensity, higher = more binding, comparable within an allelic series); in the assay with HESX1 [4] it was 6.49 upbm affinity estimate (log intensity, higher = more binding, comparable within an allelic series).
Consider CCCGGCGG, for which the binding signal is 7.89 upbm affinity estimate (log intensity, higher = more binding, comparable within an allelic series) with ALX4 [5] and 8.11 upbm affinity estimate (log intensity, higher = more binding, comparable within an allelic series) in the assay with ALX4 [6].
In the case of ACCCGGGC, the binding signal is 9.17 upbm affinity estimate (log intensity, higher = more binding, comparable within an allelic series) with PAX4 [7]; 9.34 upbm affinity estimate (log intensity, higher = more binding, comparable within an allelic series) in the assay with PAX4 [8]; 9.22 upbm affinity estimate (log intensity, higher = more binding, comparable within an allelic series) in the assay with PAX4 [9]; 9.24 upbm affinity estimate (log intensity, higher = more binding, comparable within an allelic series) with PAX4 [10].
Consider CGGGCTCC, for which the binding signal is 7.48 upbm affinity estimate (log intensity, higher = more binding, comparable within an allelic series) in the assay with ALX4 [5]; 8.72 upbm affinity estimate (log intensity, higher = more binding, comparable within an allelic series) with PAX4 [7]; 8.95 upbm affinity estimate (log intensity, higher = more binding, comparable within an allelic series) in the assay with PRRX1 [1]; 7.51 upbm affinity estimate (log intensity, higher = more binding, comparable within an allelic series) with ALX4 [6]; 7.6 upbm affinity estimate (log intensity, higher = more binding, comparable within an allelic series) with ALX3 [11]; 9.02 upbm affinity estimate (log intensity, higher = more binding, comparable within an allelic series) with PAX4 [8]. Besides, the binding signal is 8.99 upbm affinity estimate (log intensity, higher = more binding, comparable within an allelic series) with PAX4 [9]; 7.17 upbm affinity estimate (log intensity, higher = more binding, comparable within an allelic series) in the assay with ALX3 [12]; 8.93 upbm affinity estimate (log intensity, higher = more binding, comparable within an allelic series) with PAX4 [10]; 6.15 upbm affinity estimate (log intensity, higher = more binding, comparable within an allelic series) with VAX1 [13]; 7.45 upbm affinity estimate (log intensity, higher = more binding, comparable within an allelic series) with ALX3 [14]; 7.45 upbm affinity estimate (log intensity, higher = more binding, comparable within an allelic series) with ALX3 [15]. For the same sequence, the binding signal was 6.61 upbm affinity estimate (log intensity, higher = more binding, comparable within an allelic series) with VAX1 [16]; 7.54 upbm affinity estimate (log intensity, higher = more binding, comparable within an allelic series) in the assay with ALX3 [17]; 8.33 upbm affinity estimate (log intensity, higher = more binding, comparable within an allelic series) in the assay with PRRX1 [2].
Regarding ACGGCTGG, the binding signal with PAX4 [7] was 9.35 upbm affinity estimate (log intensity, higher = more binding, comparable within an allelic series); in the assay with PAX4 [8] it was 9.48 upbm affinity estimate (log intensity, higher = more binding, comparable within an allelic series); in the assay with PAX4 [9], 9.33 upbm affinity estimate (log intensity, higher = more binding, comparable within an allelic series); with PAX4 [10], 9.33 upbm affinity estimate (log intensity, higher = more binding, comparable within an allelic series).
With ACGGCGGC, the binding signal was 7.01 upbm affinity estimate (log intensity, higher = more binding, comparable within an allelic series) with VAX1 [13] and 7.25 upbm affinity estimate (log intensity, higher = more binding, comparable within an allelic series) with VAX1 [16].
As for CGGACCCG, the binding signal with CRX [18] is 8.38 upbm affinity estimate (log intensity, higher = more binding, comparable within an allelic series); with CRX [19], 8.29 upbm affinity estimate (log intensity, higher = more binding, comparable within an allelic series); with CRX [20], 8.36 upbm affinity estimate (log intensity, higher = more binding, comparable within an allelic series).
As for ACGCGCAG, the binding signal is 9.07 upbm affinity estimate (log intensity, higher = more binding, comparable within an allelic series) with PRRX1 [1] and 9.2 upbm affinity estimate (log intensity, higher = more binding, comparable within an allelic series) with PRRX1 [2].
Consider ATTACGTA, for which the binding signal in the assay with CRX [18] is 10.5 upbm affinity estimate (log intensity, higher = more binding, comparable within an allelic series); with CRX [19], 10.4 upbm affinity estimate (log intensity, higher = more binding, comparable within an allelic series); with CRX [20], 10.2 upbm affinity estimate (log intensity, higher = more binding, comparable within an allelic series).
For the sequence CGGTCCAA, the binding signal with CRX [18] was 8.48 upbm affinity estimate (log intensity, higher = more binding, comparable within an allelic series); with CRX [19] it was 8.43 upbm affinity estimate (log intensity, higher = more binding, comparable within an allelic series); in the assay with CRX [20], 8.25 upbm affinity estimate (log intensity, higher = more binding, comparable within an allelic series).
For AATTAGCT, the binding signal in the assay with ALX4 [5] was 13.6 upbm affinity estimate (log intensity, higher = more binding, comparable within an allelic series); with PAX4 [7] it was 11.7 upbm affinity estimate (log intensity, higher = more binding, comparable within an allelic series); in the assay with PRRX1 [1] it was 11.1 upbm affinity estimate (log intensity, higher = more binding, comparable within an allelic series); with ALX4 [6], 12.7 upbm affinity estimate (log intensity, higher = more binding, comparable within an allelic series); with ALX3 [11] it was 8.34 upbm affinity estimate (log intensity, higher = more binding, comparable within an allelic series); with PAX4 [8] it was 11.9 upbm affinity estimate (log intensity, higher = more binding, comparable within an allelic series). In addition, the binding signal in the assay with PAX4 [9] is 10.4 upbm affinity estimate (log intensity, higher = more binding, comparable within an allelic series); with ALX3 [12], 12.2 upbm affinity estimate (log intensity, higher = more binding, comparable within an allelic series); in the assay with PAX4 [10], 10.9 upbm affinity estimate (log intensity, higher = more binding, comparable within an allelic series); in the assay with HESX1 [3], 8.93 upbm affinity estimate (log intensity, higher = more binding, comparable within an allelic series); with ALX3 [14], 10.3 upbm affinity estimate (log intensity, higher = more binding, comparable within an allelic series); with HESX1 [4], 10.4 upbm affinity estimate (log intensity, higher = more binding, comparable within an allelic series). For the same sequence, the binding signal is 9.87 upbm affinity estimate (log intensity, higher = more binding, comparable within an allelic series) with ALX3 [15] and 8.56 upbm affinity estimate (log intensity, higher = more binding, comparable within an allelic series) with ALX3 [17].
For CGAACGCC, the binding signal in the assay with CRX [18] was 7.92 upbm affinity estimate (log intensity, higher = more binding, comparable within an allelic series); in the assay with CRX [19], 8.15 upbm affinity estimate (log intensity, higher = more binding, comparable within an allelic series); in the assay with CRX [20], 8.11 upbm affinity estimate (log intensity, higher = more binding, comparable within an allelic series).
In the case of CCGGCGCG, the binding signal with CRX [18] was 8.33 upbm affinity estimate (log intensity, higher = more binding, comparable within an allelic series); with CRX [19] it was 8.4 upbm affinity estimate (log intensity, higher = more binding, comparable within an allelic series); with CRX [20], 8.36 upbm affinity estimate (log intensity, higher = more binding, comparable within an allelic series).
As for CTTCCGTC, the binding signal is 6.56 upbm affinity estimate (log intensity, higher = more binding, comparable within an allelic series) with HESX1 [3] and 6.55 upbm affinity estimate (log intensity, higher = more binding, comparable within an allelic series) with HESX1 [4].
As for CTAATTGC, the binding signal was 13.6 upbm affinity estimate (log intensity, higher = more binding, comparable within an allelic series) with ALX4 [5]; 12.8 upbm affinity estimate (log intensity, higher = more binding, comparable within an allelic series) in the assay with ALX4 [6]; 8.22 upbm affinity estimate (log intensity, higher = more binding, comparable within an allelic series) with ALX3 [11]; 12.3 upbm affinity estimate (log intensity, higher = more binding, comparable within an allelic series) with ALX3 [12]; 8.98 upbm affinity estimate (log intensity, higher = more binding, comparable within an allelic series) in the assay with HESX1 [3]; 13 upbm affinity estimate (log intensity, higher = more binding, comparable within an allelic series) with VAX1 [13]. Besides, the binding signal with ALX3 [14] was 10.3 upbm affinity estimate (log intensity, higher = more binding, comparable within an allelic series); in the assay with HESX1 [4], 10.9 upbm affinity estimate (log intensity, higher = more binding, comparable within an allelic series); with ALX3 [15], 9.7 upbm affinity estimate (log intensity, higher = more binding, comparable within an allelic series); with VAX1 [16], 12.9 upbm affinity estimate (log intensity, higher = more binding, comparable within an allelic series); with ALX3 [17], 8.29 upbm affinity estimate (log intensity, higher = more binding, comparable within an allelic series).
As to CCAGCGCG, the binding signal with HESX1 [3] was 6.45 upbm affinity estimate (log intensity, higher = more binding, comparable within an allelic series); in the assay with HESX1 [4], 6.49 upbm affinity estimate (log intensity, higher = more binding, comparable within an allelic series).
Take CGTGCACG: the binding signal was 9.62 upbm affinity estimate (log intensity, higher = more binding, comparable within an allelic series) with PRRX1 [1] and 9.56 upbm affinity estimate (log intensity, higher = more binding, comparable within an allelic series) in the assay with PRRX1 [2].
CGGTCGGC: the binding signal was 8.27 upbm affinity estimate (log intensity, higher = more binding, comparable within an allelic series) in the assay with ALX4 [5]; 7.99 upbm affinity estimate (log intensity, higher = more binding, comparable within an allelic series) with ALX4 [6]; 7.66 upbm affinity estimate (log intensity, higher = more binding, comparable within an allelic series) with ALX3 [11]; 7.68 upbm affinity estimate (log intensity, higher = more binding, comparable within an allelic series) in the assay with ALX3 [12]; 7.79 upbm affinity estimate (log intensity, higher = more binding, comparable within an allelic series) with ALX3 [14]; 7.75 upbm affinity estimate (log intensity, higher = more binding, comparable within an allelic series) in the assay with ALX3 [15]. Besides, the binding signal in the assay with ALX3 [17] is 7.69 upbm affinity estimate (log intensity, higher = more binding, comparable within an allelic series).
For the sequence GCGACGCC, the binding signal was 7.12 upbm affinity estimate (log intensity, higher = more binding, comparable within an allelic series) with VAX1 [13] and 7.24 upbm affinity estimate (log intensity, higher = more binding, comparable within an allelic series) in the assay with VAX1 [16].
For the sequence CCGGTGGC, the binding signal in the assay with VAX1 [13] was 7.31 upbm affinity estimate (log intensity, higher = more binding, comparable within an allelic series); in the assay with VAX1 [16] it was 7.45 upbm affinity estimate (log intensity, higher = more binding, comparable within an allelic series).
CACGGGCC: the binding signal with ALX3 [11] was 7.64 upbm affinity estimate (log intensity, higher = more binding, comparable within an allelic series); with ALX3 [12], 7.66 upbm affinity estimate (log intensity, higher = more binding, comparable within an allelic series); with ALX3 [14], 7.64 upbm affinity estimate (log intensity, higher = more binding, comparable within an allelic series); with ALX3 [15], 7.58 upbm affinity estimate (log intensity, higher = more binding, comparable within an allelic series); with ALX3 [17], 7.68 upbm affinity estimate (log intensity, higher = more binding, comparable within an allelic series).
